Measurements: the supplement of paper PMC4840960
Structures can show the parent of a compound that is named as a salt.

Each molecule was assayed on E18 rat cortical neuron-glia co-culture (assay: myelination (MBP fiber length per Olig2+ nucleus), % of 1 µM DAPT response (DMSO = 0) (% of DAPT); higher = more myelination, active = 50 or more). Settings: 5 µM; treatment time: 8 days (DIV5-DIV13).
Outline: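 Primary E18 rat cortical co-cultures (papain-dissociated, 20,000 cells/well on poly-d-lysine/laminin 96-well plates) received library compounds at 1 or 5 µM in myelination medium from DIV5 to DIV13. Cells were fixed in 4 % paraformaldehyde and immunostained for MBP and Olig2 with DAPI, and four 10X fields per well in duplicate wells were analysed. Myelination was continuous straight MBP fiber length per Olig2+ nucleus, normalised to 0.1 % DMSO (0) and a 1 µM positive control (100).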

SMILES | myelination
COc1ccc2c(c1)[C@]13CCCC[C@@H]1[C@H](C2)N(C)CC3 [Dextromethorphan] | 1.54 (inactive)
NC1=NC(=O)C(c2ccccc2)O1 (configuration not stated) [Pemoline] | -11.3 (inactive)
CCCC(C)(COC(N)=O)COC(=O)NC(C)C (configuration not stated) [Carisoprodol] | -11.9 (inactive)
CCN(CC)CCOC(=O)C(O)(c1ccccc1)c1ccccc1 [Benactyzine] | 0.796 (inactive)
Cc1nnc2n1-c1ccc(Cl)cc1C(c1ccccc1)=NC2 [Alprazolam] | -17.4 (inactive)
CN1[C@@H]2C[C@@H](OC(=O)[C@H](CO)c3ccccc3)C[C@H]1[C@@H]1O[C@@H]12 [Scopolamine hydrobromide] | -31.2 (inactive)
COc1ccc2[nH]cc(CCN)c2c1 [5-Methoxytryptamine] | -8.85 (inactive)
CN1CC[C@]2(c3cccc(O)c3)Cc3nc4ccccc4cc3C[C@H]2C1 | 2.91 (inactive)
COc1cc2c(cc1OC)[C@@]13CCN4CC5=CCO[C@H]6CC(=O)N2[C@H]1[C@H]6[C@H]5C[C@H]43 [Brucine] | -15.7 (inactive)
C[C@]12CC[C@H](O)CC1=CC[C@@H]1[C@@H]2CC[C@]2(C)C(=O)CC[C@@H]12 [Dehydroepiandrosterone] | -6.07 (inactive)
COc1ccc(C(CN(C)C)C2(O)CCCCC2)cc1 (configuration not stated) [Venlafaxine] | -3.31 (inactive)
C=CCN1CC[C@]23c4c5ccc(O)c4O[C@H]2C(=O)CC[C@@]3(O)[C@H]1C5 [Naloxone] | 3.29 (inactive)
O[C@@H]1CCCC[C@H]1N1CCC(c2ccccc2)CC1 (racemic) [Vesamicol] | -46 (inactive)
CN1CC[C@]23CCCC[C@H]2[C@H]1Cc1ccc(O)cc13 [Levorphanol] | -51.1 (inactive)
CCC(C(N)=O)N1CCCC1=O (configuration not stated) [Etiracetam] | -27.5 (inactive)
Cc1ccc(-c2nc3ccc(C)cn3c2CC(=O)N(C)C)cc1 [Zolpidem] | -13.3 (inactive)
CN1CCN(C(=O)O[C@H]2c3nccnc3C(=O)N2c2ccc(Cl)cn2)CC1 [Eszopiclone] | 15.5 (inactive)
COc1cc([C@@H]2c3cc4c(cc3[C@H](O)[C@H]3COC(=O)[C@H]23)OCO4)cc(OC)c1OC [Podophyllotoxin] | -15.8 (inactive)
C[C@]12CC[C@H]3[C@@H](CCC4=CC(=O)CC[C@@]43C)[C@@H]1CC[C@@H]2O [Testosterone] | -15.4 (inactive)
C[N+]1(CCC(C(N)=O)(c2ccccc2)c2ccccc2)CCCCC1 [Fenpiverinium] | 191
CNC1=Nc2ccc(Cl)cc2C(c2ccccc2)=[N+]([O-])C1 [Chlordiazepoxide] | -16.1 (inactive)
CC(O)(CS(=O)(=O)c1ccc(F)cc1)C(=O)Nc1ccc(C#N)c(C(F)(F)F)c1 (configuration not stated) [Bicalutamide] | -2.06 (inactive)
Oc1ccc2c3c1O[C@H]1c4[nH]c5ccccc5c4C[C@@]4(O)[C@@H](C2)N(CC2CC2)CC[C@]314 [Naltrindole] | -19 (inactive)
C[C@]12CCC(=O)C=C1CC[C@@H]1[C@@H]2CC[C@@]2(C)[C@H]1CC[C@]2(C)O [Methyltestosterone] | -17.2 (inactive)
CNC(=O)Oc1ccc2c(c1)[C@]1(C)CCN(C)[C@@H]1N2C [Physostigmine] | -9.34 (inactive)
O=C1Nc2ccc(Cl)cc2C(c2ccccc2Cl)=NC1O (configuration not stated) [Lorazepam] | 15 (inactive)
CS(=O)(=O)Nc1ccc(Cc2noc(-c3ccc4[nH]cc(CCN)c4c3)n2)cc1 | -17.8 (inactive)
